Among the data in PMC7862700, “An all-to-all approach to the identification of sequence-specific readers for epigenetic DNA modifications on cytosine” are binding signal values, retold here.

Common to all, as to assay: DAPPL (digital affinity profiling via proximity ligation, sequencing); 10 mM Tris-HCl pH 7.5, 50 mM NaCl, 1 mM DTT, 4% glycerol, room temperature, 30 min; GST-TFs on glutathione beads, 16-mer random dsDNA library, 0.1% formaldehyde crosslink after washing; high values mean tight binding
Holding throughout (settings): protein: recombinant; tags: N-terminal GST; dsDNA, one strand shown

One test concerns the target T1, ERF (Homo sapiens, UniProt P50548 1-548).
T1 sequence: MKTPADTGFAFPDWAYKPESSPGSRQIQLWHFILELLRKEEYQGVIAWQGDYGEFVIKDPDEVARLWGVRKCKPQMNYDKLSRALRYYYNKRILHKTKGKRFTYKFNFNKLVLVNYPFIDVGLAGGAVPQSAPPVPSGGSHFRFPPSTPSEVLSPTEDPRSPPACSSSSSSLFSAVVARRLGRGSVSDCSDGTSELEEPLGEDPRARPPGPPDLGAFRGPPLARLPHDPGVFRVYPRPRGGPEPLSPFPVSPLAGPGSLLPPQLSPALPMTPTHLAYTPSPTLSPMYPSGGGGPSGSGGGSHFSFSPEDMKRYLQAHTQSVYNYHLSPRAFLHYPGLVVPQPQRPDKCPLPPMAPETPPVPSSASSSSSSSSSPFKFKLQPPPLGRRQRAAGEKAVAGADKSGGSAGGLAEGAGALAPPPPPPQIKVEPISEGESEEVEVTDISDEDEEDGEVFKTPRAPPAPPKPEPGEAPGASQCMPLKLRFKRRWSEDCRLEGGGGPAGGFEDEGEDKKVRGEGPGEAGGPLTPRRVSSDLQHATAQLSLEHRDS
The method, boiled down:
(§1)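 Yeast served to express human transcription factors as GST fusions, which were then captured on glutathione beads and labelled with DNA barcodes. Pooled with a tag-only sample, they were incubated with 200 nmole of a 16-mer random double-stranded DNA library for 30 min at room temperature in Tris/NaCl/DTT/glycerol buffer, washed, crosslinked with 0.1% formaldehyde, ligated by proximity, amplified by PCR and sequenced. Dividing each hexamer's read frequency for a factor by its frequency for the tag-only sample gives the binding signal.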

A further test has as its target T2, ETV3L (Homo sapiens, UniProt Q6ZN32 1-361).
T2 sequence: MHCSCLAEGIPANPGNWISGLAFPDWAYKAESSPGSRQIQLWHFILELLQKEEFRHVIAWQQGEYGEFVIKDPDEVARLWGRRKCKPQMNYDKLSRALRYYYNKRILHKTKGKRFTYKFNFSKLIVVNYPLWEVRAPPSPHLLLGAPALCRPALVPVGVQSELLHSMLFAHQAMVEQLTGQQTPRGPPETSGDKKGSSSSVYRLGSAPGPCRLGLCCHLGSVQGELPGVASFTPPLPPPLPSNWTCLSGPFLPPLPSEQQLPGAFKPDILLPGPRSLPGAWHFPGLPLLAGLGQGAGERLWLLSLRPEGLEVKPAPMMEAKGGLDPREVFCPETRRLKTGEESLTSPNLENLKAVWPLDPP
The method, boiled down:
as §1

A further test has as its target T3, ETS2 (Homo sapiens, UniProt P15036 1-469).
T3 sequence: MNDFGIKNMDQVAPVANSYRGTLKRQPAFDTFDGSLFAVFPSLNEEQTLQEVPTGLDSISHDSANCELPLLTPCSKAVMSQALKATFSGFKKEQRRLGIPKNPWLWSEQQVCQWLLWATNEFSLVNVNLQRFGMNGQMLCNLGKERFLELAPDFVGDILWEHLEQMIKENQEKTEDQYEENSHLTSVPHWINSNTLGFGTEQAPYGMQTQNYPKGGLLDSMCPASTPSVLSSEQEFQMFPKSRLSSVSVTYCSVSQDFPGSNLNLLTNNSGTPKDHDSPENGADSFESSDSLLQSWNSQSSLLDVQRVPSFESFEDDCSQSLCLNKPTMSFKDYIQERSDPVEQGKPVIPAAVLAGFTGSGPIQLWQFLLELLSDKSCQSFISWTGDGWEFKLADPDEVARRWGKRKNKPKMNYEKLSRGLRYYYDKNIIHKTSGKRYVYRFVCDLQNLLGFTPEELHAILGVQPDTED
The method, boiled down:
as §1

The next test deals with T4, SPDEF (Homo sapiens, UniProt O95238 1-335).
T4 sequence: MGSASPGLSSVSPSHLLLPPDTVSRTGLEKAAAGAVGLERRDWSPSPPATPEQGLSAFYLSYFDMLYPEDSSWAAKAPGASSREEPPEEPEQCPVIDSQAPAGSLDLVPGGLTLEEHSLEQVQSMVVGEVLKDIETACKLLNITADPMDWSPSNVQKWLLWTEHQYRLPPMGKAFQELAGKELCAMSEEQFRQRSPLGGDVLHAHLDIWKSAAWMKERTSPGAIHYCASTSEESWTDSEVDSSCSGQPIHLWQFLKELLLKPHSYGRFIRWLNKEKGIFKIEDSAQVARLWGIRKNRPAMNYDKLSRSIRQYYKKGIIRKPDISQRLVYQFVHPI
A digest of the protocol:
as §1

The next test concerns the target T5, ETV7 (Homo sapiens, UniProt Q9Y603 1-341).
T5 sequence: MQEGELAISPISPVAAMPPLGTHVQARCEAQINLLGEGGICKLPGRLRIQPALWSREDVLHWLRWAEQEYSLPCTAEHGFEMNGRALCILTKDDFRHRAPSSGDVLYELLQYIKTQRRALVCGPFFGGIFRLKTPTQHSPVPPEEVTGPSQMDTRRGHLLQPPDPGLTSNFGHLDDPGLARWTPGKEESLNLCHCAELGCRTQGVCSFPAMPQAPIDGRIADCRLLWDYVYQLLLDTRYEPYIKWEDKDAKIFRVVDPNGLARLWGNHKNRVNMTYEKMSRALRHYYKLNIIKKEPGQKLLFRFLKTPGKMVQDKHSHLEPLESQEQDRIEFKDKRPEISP
A digest of the protocol:
as §1

The target of a further test is T6, ELF5 (Homo sapiens, UniProt Q9UKW6-2 1-255).
T6 sequence: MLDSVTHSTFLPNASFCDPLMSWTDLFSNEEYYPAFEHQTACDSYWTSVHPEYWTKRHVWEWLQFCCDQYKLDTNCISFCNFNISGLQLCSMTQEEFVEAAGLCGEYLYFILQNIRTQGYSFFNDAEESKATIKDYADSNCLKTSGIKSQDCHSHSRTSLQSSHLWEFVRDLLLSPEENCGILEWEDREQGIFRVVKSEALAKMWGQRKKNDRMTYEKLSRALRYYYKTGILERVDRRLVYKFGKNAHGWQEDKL
The method, boiled down:
as §1

The target of the next test is T7, ETV3 (Homo sapiens, UniProt P41162-2 1-143).
T7 sequence: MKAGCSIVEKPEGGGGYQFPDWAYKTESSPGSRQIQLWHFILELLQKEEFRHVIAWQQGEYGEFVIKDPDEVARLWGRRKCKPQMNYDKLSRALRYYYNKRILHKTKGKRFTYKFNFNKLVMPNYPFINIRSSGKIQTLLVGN
A digest of the protocol:
as §1

In another test the target is ETV6 (Homo sapiens, UniProt P41212 1-452). A digest of the protocol: as §1
ETV6, sequence (P41212 whole entry): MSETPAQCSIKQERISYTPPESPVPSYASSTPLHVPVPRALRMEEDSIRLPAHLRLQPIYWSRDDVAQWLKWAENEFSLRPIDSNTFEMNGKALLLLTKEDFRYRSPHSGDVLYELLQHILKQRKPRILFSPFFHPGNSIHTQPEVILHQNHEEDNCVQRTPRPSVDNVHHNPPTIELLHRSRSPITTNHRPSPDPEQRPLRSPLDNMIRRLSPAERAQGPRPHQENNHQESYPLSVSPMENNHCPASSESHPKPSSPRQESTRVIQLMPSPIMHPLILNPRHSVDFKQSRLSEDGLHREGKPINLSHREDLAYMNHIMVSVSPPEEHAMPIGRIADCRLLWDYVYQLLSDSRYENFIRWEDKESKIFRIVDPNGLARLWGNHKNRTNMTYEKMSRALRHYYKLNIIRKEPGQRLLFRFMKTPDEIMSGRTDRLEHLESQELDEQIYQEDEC

For the sequence CAACTA, the binding signal is 1.24 fold enrichment (6-mer frequency, TF over GST control) with ERF; 1.29 fold enrichment (6-mer frequency, TF over GST control) with ETV3L; 1.3 fold enrichment (6-mer frequency, TF over GST control) with ETS2; 1.32 fold enrichment (6-mer frequency, TF over GST control) in the test with SPDEF; 1.24 fold enrichment (6-mer frequency, TF over GST control) in the test with ETV7; 1.26 fold enrichment (6-mer frequency, TF over GST control) with ELF5. The binding signal in the test with ETV3 is 1.2 fold enrichment (6-mer frequency, TF over GST control); with ETV6, 1.25 fold enrichment (6-mer frequency, TF over GST control).

Turning to ATCCAC, the binding signal with ERF is 1.27 fold enrichment (6-mer frequency, TF over GST control); in the test with ETV3L, 1.05 fold enrichment (6-mer frequency, TF over GST control); with ETS2 it was 1.2 fold enrichment (6-mer frequency, TF over GST control); in the test with SPDEF it was 1.18 fold enrichment (6-mer frequency, TF over GST control); with ETV7, 1.18 fold enrichment (6-mer frequency, TF over GST control); in the test with ELF5, 1.16 fold enrichment (6-mer frequency, TF over GST control). The binding signal is 1.14 fold enrichment (6-mer frequency, TF over GST control) with ETV3 and 1.25 fold enrichment (6-mer frequency, TF over GST control) with ETV6.

Regarding CTCGTA, the binding signal is 1.23 fold enrichment (6-mer frequency, TF over GST control) with ERF; 1.43 fold enrichment (6-mer frequency, TF over GST control) in the test with ETV3L; 1.37 fold enrichment (6-mer frequency, TF over GST control) with ETS2; 1.2 fold enrichment (6-mer frequency, TF over GST control) with SPDEF; 1.11 fold enrichment (6-mer frequency, TF over GST control) in the test with ETV7; 1.28 fold enrichment (6-mer frequency, TF over GST control) with ELF5. Moreover, the binding signal with ETV3 is 1.23 fold enrichment (6-mer frequency, TF over GST control); with ETV6, 1.2 fold enrichment (6-mer frequency, TF over GST control).

Take TGCGGA: the binding signal is 1.14 fold enrichment (6-mer frequency, TF over GST control) in the test with ERF; 1.3 fold enrichment (6-mer frequency, TF over GST control) with ETV3L; 1.35 fold enrichment (6-mer frequency, TF over GST control) with ETS2; 1.38 fold enrichment (6-mer frequency, TF over GST control) with SPDEF; 1.22 fold enrichment (6-mer frequency, TF over GST control) with ETV7; 1.46 fold enrichment (6-mer frequency, TF over GST control) with ELF5. Also, the binding signal with ETV3 was 1.54 fold enrichment (6-mer frequency, TF over GST control); in the test with ETV6, 1.34 fold enrichment (6-mer frequency, TF over GST control).

On to TTTATT, for which the binding signal is 1.21 fold enrichment (6-mer frequency, TF over GST control) with ERF; 1.44 fold enrichment (6-mer frequency, TF over GST control) in the test with ETV3L; 1.21 fold enrichment (6-mer frequency, TF over GST control) in the test with ETS2; 1.2 fold enrichment (6-mer frequency, TF over GST control) in the test with SPDEF; 1.31 fold enrichment (6-mer frequency, TF over GST control) in the test with ETV7; 1.24 fold enrichment (6-mer frequency, TF over GST control) in the test with ELF5. For the same sequence, the binding signal in the test with ETV3 is 1.33 fold enrichment (6-mer frequency, TF over GST control); in the test with ETV6 it was 1.28 fold enrichment (6-mer frequency, TF over GST control).

With CCGTAC, the binding signal is 1.39 fold enrichment (6-mer frequency, TF over GST control) in the test with ERF; 1.25 fold enrichment (6-mer frequency, TF over GST control) with ETV3L; 1.32 fold enrichment (6-mer frequency, TF over GST control) with ETS2; 1.41 fold enrichment (6-mer frequency, TF over GST control) in the test with SPDEF; 1.32 fold enrichment (6-mer frequency, TF over GST control) in the test with ETV7; 1.46 fold enrichment (6-mer frequency, TF over GST control) in the test with ELF5. In addition, the binding signal in the test with ETV3 was 1.36 fold enrichment (6-mer frequency, TF over GST control); with ETV6, 1.33 fold enrichment (6-mer frequency, TF over GST control).

GTTGCA: the binding signal with ERF is 1.13 fold enrichment (6-mer frequency, TF over GST control); with ETV3L, 1.19 fold enrichment (6-mer frequency, TF over GST control); with ETS2, 1.17 fold enrichment (6-mer frequency, TF over GST control); with SPDEF it was 1.17 fold enrichment (6-mer frequency, TF over GST control); in the test with ETV7 it was 1.15 fold enrichment (6-mer frequency, TF over GST control); with ELF5, 1.1 fold enrichment (6-mer frequency, TF over GST control). The binding signal is 1.14 fold enrichment (6-mer frequency, TF over GST control) with ETV3 and 1.11 fold enrichment (6-mer frequency, TF over GST control) with ETV6.
